VCAM1 TNFa pot – enhances TNF alpha induced VCAM1 expression in HUVEC | HUVEC TNFa-stimulated VCAM-1 immunofluorescence, high-content imaging; scaled per plate to unstimulated/TNFa-only wells | activation, % at 2 µM | 93,000 compounds, 0.19% hits | AID 808;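 active = activation above the screen mean plus 3 SD, with well images confirming the hit on visual review, cut at about 28% in these data, passing the limit was not always enough; inconclusive = activation above that limit but images do not confirm it; inactive = activation not above that limit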;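 also: signal is the number of cytoplasmic VCAM-1 stained grains per positive cell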
VCAM1 pot conf – potentiators of TNFa-induced VCAM1 expression, confirmation, imaging, HUVEC, triplicate retest; shares compounds with VCAM1 TNFa pot; HUVEC TNFa-stimulated VCAM-1 immunofluorescence imaging; activation, % at 2 µM; 230 tested, under 10 active; AID 1034;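 active = activation above 30% in triplicate retests at 2 µM, then confirmed by visual review of the well images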;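 also: scaled per plate between unstimulated and TNFa-stimulated DMSO control wells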
Starred values were filed as active, the others as inactive. The sample as a whole holds a higher share of hits than the screen did.

Results for Cn1c(CCNC(=O)c2ccco2)nc2cc(NC(=O)NC3CCCCC3)ccc21 ?
VCAM1 TNFa pot: 3.7

Results for CCC(=O)Nc1ccccc1C(=O)NC1CCCCC1 ?
VCAM1 TNFa pot: 8.6

How did CN(CC(=O)Nc1nc2ccccc2s1)S(=O)(=O)c1ccccc1 do in these assays?
VCAM1 TNFa pot: 16.3

What do the screens show for `CCSc1nc2ccccc2n1C(=O)/C=C\c1ccc(OC)c(OC)c1`?
VCAM1 TNFa pot: -93.8

How did COc1ccc(NC(=O)c2ccc(CN3CCN(c4ccccc4)CC3)cc2)cc1OC do in these assays?
VCAM1 TNFa pot: inconclusive; VCAM1 pot conf: -6.6

Results for COc1cc(NC(=O)NCCN2CCN(c3ccc(Cl)cc3)CC2)ccc1C ?
VCAM1 TNFa pot: -1.4

Results for Cc1ccc(C(=O)Nc2c(-c3cccs3)c(=O)c3ccccc3n2C)cc1 ?
VCAM1 TNFa pot: -2.7

What do the screens show for `COc1ccc(OC)c(NS(=O)(=O)c2ccc3c(c2)n(C)c(=O)n3C)c1`?
VCAM1 TNFa pot: -18.9

How did Cc1ccccc1C(=O)c1c[nH]c(C(=O)NCC2CCCO2)c1 (stereo not drawn) do in these assays?
VCAM1 TNFa pot: -11.3

How did CCC(C(=O)N1CCN(c2cccc(Cl)c2)CC1)c1ccccc1 (stereo not drawn) do in these assays?
VCAM1 TNFa pot: -1.2

How did COc1ccccc1C(=O)NC(C)C(c1cccs1)N1CCN(C)CC1 (stereo not drawn) do in these assays?
VCAM1 TNFa pot: 21.4

How did CC(C)(C)Nc1nc(NCc2cccnc2)nc(N2CCOCC2)n1 do in these assays?
VCAM1 TNFa pot: -14.0

What do the screens show for `CC(C)(C)C1CCC2(CC1)C(Nc1cccc(C(F)(F)F)c1)=NC(=S)N2CC#N` (stereo not drawn)?
VCAM1 TNFa pot: inconclusive; VCAM1 pot conf: -10.0

What do the screens show for `CC(=O)Nc1ccc(S(=O)(=O)N2CCN(C(=O)c3cccnc3)CC2)cc1`?
VCAM1 TNFa pot: 5.6

Results for Cc1cc(C(F)(F)F)nc(NCc2cccnc2)n1 ?
VCAM1 TNFa pot: inconclusive; VCAM1 pot conf: -16.9

What do the screens show for `Cc1ccnc(NC(=O)c2ccc(COc3ccc(Cl)cc3)o2)c1`?
VCAM1 TNFa pot: 3.1

What do the screens show for `CC(C)c1cc(C(=O)NCc2ccco2)no1`?
VCAM1 TNFa pot: -10.0

How did Cc1cc(C(=O)COC(=O)CCc2nc3ccccc3s2)c(C)n1C do in these assays?
VCAM1 TNFa pot: 0.5

How did Cc1ccc(CC2(O)CC(C)N(C)CC2C)c(C)c1 (stereo not drawn) do in these assays?
VCAM1 TNFa pot: 7.2

How did COC(=O)c1ccc(C)c(NC(=O)C2COc3ccccc3O2)c1 (stereo not drawn) do in these assays?
VCAM1 TNFa pot: -7.4

Results for CCOc1ccccc1C1CC(c2ccc(F)cc2)Nc2nc(N)nn21 (stereo not drawn) ?
VCAM1 TNFa pot: -9.7

Results for CN(C(=O)CSc1nc(-c2ccccc2)cn1N)C(c1ccccc1)c1ccccc1 ?
VCAM1 TNFa pot: -2.9

What do the screens show for `CC(C)c1ccc(Oc2cccc(C(=O)/C(C#N)=C/N(C)C)c2)cc1`?
VCAM1 TNFa pot: -3.2

How did O=C(CCC(=O)N1CCc2ccccc21)Nc1ccccc1 do in these assays?
VCAM1 TNFa pot: 5.1

Results for O=C(CCc1ccccc1)Nc1cc(C(F)(F)F)ccc1Cl ?
VCAM1 TNFa pot: -6.6

How did CCOc1ccc2sc(NS(=O)(=O)c3ccc(OC)c(OC)c3)nc2c1 do in these assays?
VCAM1 TNFa pot: 60.7*; VCAM1 pot conf: -17.9

Results for COc1ccc(CNC(=O)c2ccc(CN3CCOCC3)cc2)cc1 ?
VCAM1 TNFa pot: -7.8

Results for FC(F)(F)c1cc(-c2ccc3c(c2)OCO3)nc(NCc2ccco2)n1 ?
VCAM1 TNFa pot: -77.6

Results for CCOC(=O)CNC(=O)c1cn(CC(C)C)c(=O)c2cc(OC)c(OC)cc12 ?
VCAM1 TNFa pot: 55.4*; VCAM1 pot conf: -12.9

Results for COc1ccc(CN2CCCCC2C(=O)Nc2ccc(OC)c(OCC(C)C)c2)cc1OC (stereo not drawn) ?
VCAM1 TNFa pot: -96.7

Results for C=CCNc1sc(C(=O)C2CC2)c(N)c1C#N ?
VCAM1 TNFa pot: 30.1*; VCAM1 pot conf: -7.6

How did O=C(NCc1ccco1)c1sc2cc(F)ccc2c1Cl do in these assays?
VCAM1 TNFa pot: 43.7*; VCAM1 pot conf: -10.2

How did CCOC(=O)CNC(=O)c1cc(C)oc1C do in these assays?
VCAM1 TNFa pot: -2.6

How did COc1ccc(C2/C(=C(\O)c3cccc(OC)c3)C(=O)C(=O)N2c2ccccn2)cc1 (stereo not drawn) do in these assays?
VCAM1 TNFa pot: 3.2

What do the screens show for `COc1ccc(CNC(=O)COC(=O)C2=COCCO2)cc1`?
VCAM1 TNFa pot: -8.8

How did Cc1cccc(/C(N)=N/OC(=O)c2ccco2)c1 do in these assays?
VCAM1 TNFa pot: 2.5

Results for Nc1nc(COc2ccc3ccccc3c2)cs1 ?
VCAM1 TNFa pot: 13.1

What do the screens show for `CC(CC(=O)Nc1cc([N+](=O)[O-])ccc1Cl)c1ccccc1` (stereo not drawn)?
VCAM1 TNFa pot: 52.6*; VCAM1 pot conf: -20.6

How did CC(C)NC(=O)c1ccccc1NC(=O)CCc1ccccc1 do in these assays?
VCAM1 TNFa pot: 2.9

What do the screens show for `C=CCNC(=O)CN1CCC(n2c(C)nc3cc(C(F)(F)F)ccc32)CC1`?
VCAM1 TNFa pot: 58.3*; VCAM1 pot conf: -17.9

Screens deposited in PubChem by Columbia University Molecular Screening Center.
